Results on four sequences are retold here after article PMC3919609, “Deep sequencing of large library selections allows computational discovery of diverse sets of zinc fingers that bind common targets”.

Common to all, as to assay: Zn; 100 nM beta-estradiol; yeast GFP reporter, 12 h induction, 3 biological replicates
Holding throughout (conditions): tags: estrogen receptor LBD - VP16 fusion (left out); vector residues GT and GS kept at the ends; dsDNA, one strand shown

The target of assay [1] is RA three-finger array, finger 2 TSYNLTR (synthetic construct (mouse Zif268 …, UniProt P08046 333-418, E352N;T354R;R355A;R377T;D379Y;H380N;T383R;D407A;E408N;R409L;K410V)).
Assay [2] has as its target RA three-finger array, finger 2 RADNLTE (synthetic construct (mouse Zif268 …, UniProt P08046 333-418, E352N;T354R;R355A;S378A;H380N;T383E;D407A;E408N;R409L;K410V)).
The target of assay [3] is RA three-finger array, finger 2 RSDNLTR (synthetic construct (mouse Zif268 …, UniProt P08046 333-418, E352N;T354R;R355A;H380N;T383R;D407A;E408N;R409L;K410V)).
Assay [4] addresses RA three-finger array, finger 2 QSGNLTE (synthetic construct (mouse Zif268 …, UniProt P08046 333-418, E352N;T354R;R355A;R377Q;D379G;H380N;T383E;D407A;E408N;R409L;K410V)).
The target in assay [5] is RA three-finger array, finger 2 DSSNLRS (synthetic construct (mouse Zif268 …, UniProt P08046 333-418, E352N;T354R;R355A;R377D;D379S;H380N;T382R;T383S;D407A;E408N;R409L;K410V)).
Assay [6] has as its target RA three-finger array, finger 2 HSSNLTH (synthetic construct (mouse Zif268 …, UniProt P08046 333-418, E352N;T354R;R355A;R377H;D379S;H380N;T383H;D407A;E408N;R409L;K410V)).

On to GAGCAGAAG, for which the binding signal in assay [1] was 0.098 mean GFP / mean GFP of Zif268 on its consensus site; in assay [2], 0.267 ± 0.016 mean GFP / mean GFP of Zif268 on its consensus site. On to GAGGAGAAG, for which the values for the binding signal in assay [1] and in assay [3] were 0.873 ± 0.063 mean GFP / mean GFP of Zif268 on its consensus site and 0.986 ± 0.121 mean GFP / mean GFP of Zif268 on its consensus site, respectively. As for GAGCAAAAG, the binding signal in assay [4] is 0.251 ± 0.044 mean GFP / mean GFP of Zif268 on its consensus site. GAGCACAAG: the values for the binding signal in assay [5] and in assay [6] were 0.498 ± 0.055 mean GFP / mean GFP of Zif268 on its consensus site and 0.472 ± 0.086 mean GFP / mean GFP of Zif268 on its consensus site, respectively.
